Records with an inconclusive call do not appear. Activity calls are given as the source filed them. How the source made its calls, unless noted: active means hit-call score of the fitted dose curve at least 0.9, where 1 is the maximum; inactive means score below 0.9.
Tests used:
[1] = target: Paired box protein Pax-6 (Homo sapiens) (UniProt P26367); test: ATG_Pax6_CIS: Attagene CIS-FACTORIAL HepG2 Assay for human Paired Box 6 (PAX6) (AID 2282956); settings: HepG2 CIS-FACTORIAL PAX6 reporter transcription, RNA readout; actives raise or lower the signal
Procedure, shortened: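 Read-out is reporter transcript level, measured by RT-PCR with fluorescent primer extension and capillary electrophoresis after 24 h dosing of transfected HepG2 cells. Activity in either direction fitted relative to DMSO control.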

[2] = ATG_PXRE_CIS: Attagene CIS-FACTORIAL HepG2 Assay for human Pregnane X Receptor Element (PXRE) (AID 2282957); settings: HepG2 Attagene CIS-FACTORIAL PXRE reporter, mRNA; actives raise or lower the signal
Procedure, shortened: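 Fluorescent capillary electrophoresis of amplified reporter cDNA gave the signal, collected 24 h after dosing HepG2 cells that held transfected cis-element reporter constructs.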

[3] = ATG_PPRE_CIS: Attagene CIS-FACTORIAL HepG2 Assay for human Peroxisome Proliferator-activated Response Element (PPRE) (AID 2282958); settings: HepG2 PPRE cis-element reporter, Attagene transcription factor profiling; actives raise or lower the signal
Procedure, shortened: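 Cells are first transfected transiently with the multiplexed reporter library, then dosed for 24 h. Total RNA is reverse-transcribed, amplified, fluorescently end-labeled and HpaI-cut before capillary electrophoresis; activity is fitted bidirectionally against DMSO controls.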

[4] = ATG_RORE_CIS: Attagene CIS-FACTORIAL HepG2 Assay for human RAR-related Orphan Receptor Element (RORE) (AID 2282959); settings: HepG2 Attagene cis-factorial RORE reporter, mRNA; actives raise or lower the signal
Procedure, shortened: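 Cells were HepG2 carrying transfected cis-regulated reporter constructs, dosed for 24 hours. Total RNA was reverse-transcribed and reporter cDNA amplified, fluorescently labeled and sized by capillary electrophoresis. Activity was fitted bidirectionally relative to DMSO.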

[5] = ATG_Sox_CIS: Attagene CIS-FACTORIAL HepG2 Assay for human SRY-box transcription factor (SOX) (AID 2282960); settings: HepG2 Attagene cis-factorial SOX reporter, mRNA; actives raise or lower the signal
Procedure, shortened: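 Transient MRTU transfection of HepG2; 24 h compound incubation; TriZol RNA, oligo(dT) RT, PCR, 6-FAM primer extension, HpaI cut, CE. Bidirectional fit, DMSO = baseline.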

[6] = target: Transcription factor Sp1 (Homo sapiens) (UniProt P08047); test: ATG_Sp1_CIS: Attagene CIS-FACTORIAL HepG2 Assay for human Specificity Protein 1 (Sp1) (AID 2282961); settings: HepG2 Sp1 cis-reporter transcription, actives raise or lower the signal
Procedure, shortened: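 Endogenous Sp1 activity was gauged in human liver HepG2 cells bearing transfected reporter units under a cis-regulating promoter. After 24 h dosing, reporter mRNA was quantified by RT-PCR with capillary electrophoresis, and activity fitted bidirectionally versus DMSO.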

[7] = ATG_SREBP_CIS: Attagene CIS-FACTORIAL HepG2 Assay for human Sterol Regulatory Element Binding (SREBP) (AID 2282962); settings: HepG2 Attagene cis-factorial SREBP reporter, mRNA; actives raise or lower the signal
Procedure, shortened: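 Endogenous SREBP activity read as cis-element-driven reporter transcript in transiently transfected HepG2, 24 h post-dosing; quantified via RT-PCR plus capillary electrophoresis of fluorescent fragments. Gain or loss of signal fitted relative to DMSO baseline.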

[8] = target: Signal transducer and activator of transcription 3 (Homo sapiens) (UniProt P40763); test: ATG_STAT3_CIS: Attagene CIS-FACTORIAL HepG2 Assay for human Signal Transducer and Activator of Transcription 3 (STAT3) (AID 2282963); settings: HepG2, Attagene cis-factorial STAT3 reporter transcription; actives raise or lower the signal
Procedure, shortened: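 Uses human liver HepG2 transiently carrying cis-regulated reporter transcription units. Following 24 h dosing, reporter mRNA induction was detected by RT-PCR and capillary electrophoresis, analysed bidirectionally versus DMSO.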

[9] = ATG_TCF_b_cat_CIS: Attagene CIS-FACTORIAL HepG2 Assay for human T-Cell-Factor with beta-catenin (TCF/b-cat) (AID 2282965); settings: HepG2 TCF/beta-catenin cis-reporter transcription, actives raise or lower the signal
Procedure, shortened: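 HepG2 cells transiently transfected with multiple cis-promoter-regulated reporter transcription units, so endogenous transcription factor activity is measured. Reporter mRNA read 24 hours after dosing by RT-PCR, fluorescent labelling and capillary electrophoresis; bidirectional fitting against DMSO.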

[10] = ATG_TAL_CIS: Attagene CIS-FACTORIAL HepG2 Assay for human TAL Basal Promoter (AID 2282966); settings: HepG2 Attagene cis-factorial TAL promoter reporter; actives raise or lower the signal;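 further: background control endpoint measuring basal TAL promoter reporter mRNA not a specific factor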
Procedure, shortened: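 Transiently transfected HepG2 (cis-regulated reporter units), 24 h treatment, mRNA read by fluorescent CE after RT-PCR; bidirectional fit, DMSO baseline.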

[11] = ATG_TGFb_CIS: Attagene CIS-FACTORIAL HepG2 Assay for human Transforming Growth Factor (TGF) (AID 2282967); settings: HepG2 Attagene CIS TGFb reporter, mRNA transcription; actives raise or lower the signal
Procedure, shortened: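 Bidirectional fitting relative to DMSO gave the endpoint. Underlying data: reporter mRNA from HepG2 cells carrying transiently transfected cis-regulated reporter constructs, harvested 24 h after dosing and analyzed by RT-PCR and capillary electrophoresis.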

[12] = target: X-box-binding protein 1 (Homo sapiens) (UniProt P17861); test: ATG_Xbp1_CIS: Attagene CIS-FACTORIAL HepG2 Assay for human X-box Binding Protein 1 (XBP1) (AID 2282972); settings: HepG2 XBP1 cis-element reporter, Attagene multiplex; actives raise or lower the signal
Procedure, shortened: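 Reporter transcripts were quantified by RT-PCR with fluorescent primer extension and capillary electrophoresis after 24 h chemical exposure. Cells: transiently transfected HepG2 carrying cis-regulated reporter constructs; data fitted bidirectionally relative to DMSO.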

[13] = ATG_M_19_TRANS: Attagene TRANS-FACTORIAL HepG2 Assay for M19 Transcription Factor (Internal Marker) (AID 2282974; active means hit-call score of the fitted dose curve at least 0.9, where 1 is the maximum); settings: HepG2 Attagene TRANS-FACTORIAL M19 internal marker reporter
Procedure, shortened: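 Cells: human HepG2, transiently transfected with multiplexed reporter transcription units. Exposure: 24 h. Detection: RT-PCR of reporter mRNA with capillary electrophoresis. Analysis: gain-of-signal vs DMSO.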

[14] = target: Estrogen-related receptor gamma (Homo sapiens) (UniProt P62508); test: ATG_ERRg_TRANS: Attagene TRANS-FACTORIAL HepG2 Assay for human Estrogen-Related Receptor gamma (ERRg) (AID 2282977; active means hit-call score of the fitted dose curve at least 0.9, where 1 is the maximum;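 further: hits increase reporter signal over DMSO so potencies reflect activators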); settings: HepG2 Attagene TRANS reporter, ERRg transactivation
Procedure, shortened: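 Exogenous NR-Gal4 chimera activity was assessed in HepG2 cells bearing transfected GAL4-UAS reporters. After 24 h dosing, total RNA underwent RT-PCR, fluorescent primer extension and HpaI digestion before capillary electrophoresis, with gain of signal scored against DMSO.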

[15] = ATG_TA_CIS: Attagene CIS-FACTORIAL HepG2 Assay for human TA Basal Promoter (AID 2282964); settings: HepG2 Attagene CIS-factorial TA basal promoter reporter; actives raise or lower the signal
Procedure, shortened: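 Fluorescence from labelled RT-PCR reporter fragments, separated by capillary electrophoresis, gives the signal. Cells: HepG2 transiently carrying multiple reporter units, 24 h chemical dosing. Gain or loss relative to DMSO.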

[16] = ATG_VDRE_CIS: Attagene CIS-FACTORIAL HepG2 Assay for human Vitamin D Receptor Element (VDRE) (AID 2282968); settings: HepG2 VDRE cis-reporter transcription, actives raise or lower the signal
Procedure, shortened: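 Transfected HepG2 reporter cells, chemical treatment 24 h. RNA isolated, cDNA amplified with reporter-specific primers, products analysed by capillary electrophoresis. Endpoint fitted in both directions versus DMSO.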

[17] = target: Estrogen receptor (Homo sapiens) (UniProt P03372); test: ATG_ERa_TRANS: Attagene TRANS-FACTORIAL HepG2 Assay for human Estrogen Receptor alpha (ERa) (AID 2282970; active means hit-call score of the fitted dose curve at least 0.9, where 1 is the maximum); settings: HepG2 Attagene TRANS ERa GAL4 reporter, mRNA
Procedure, shortened: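 One of 30 multiplexed endpoints from a HepG2 TRANS system, this one reports ERa-Gal4-driven reporter mRNA. Transcripts were quantified 24 hours post-dosing by fluorescent RT-PCR and capillary electrophoresis, with activity scored as induction over DMSO.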

[18] = target: Nuclear receptor subfamily 1 group I member 3 (Homo sapiens) (UniProt Q14994); test: ATG_CAR_TRANS: Attagene TRANS-FACTORIAL HepG2 Assay for human Constitutive Androstane Receptor (CAR) (AID 2282969; active means hit-call score of the fitted dose curve at least 0.9, where 1 is the maximum;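 further: activators raise reporter mRNA above DMSO so AC50 marks induction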); settings: HepG2 Attagene TRANS-FACTORIAL CAR reporter
Procedure, shortened: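 Steps: transient transfection of HepG2 with multiple GAL4-UAS reporter units; 24 h compound incubation; RNA isolation, RT-PCR, 6-FAM primer extension, HpaI digest; capillary electrophoresis. Gain-of-signal relative to DMSO negative control.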

[19] = ATG_GAL4_TRANS: Attagene TRANS-FACTORIAL HepG2 Assay for GAL4 (Internal Marker) (AID 2282976; active means hit-call score of the fitted dose curve at least 0.9, where 1 is the maximum); settings: HepG2 Attagene TRANS GAL4 internal marker reporter
Procedure, shortened: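 HepG2 cells transiently transfected with multiplexed GAL4-UAS reporter constructs were dosed for 24 h. Reporter mRNA was measured by RT-PCR, 6-FAM primer extension, HpaI digestion and capillary electrophoresis, and gain of signal was fitted relative to DMSO.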

[20] = target: Steroid hormone receptor ERR1 (Homo sapiens) (UniProt P11474); test: ATG_ERRa_TRANS: Attagene TRANS-FACTORIAL HepG2 Assay for human Estrogen-Related Receptor alpha (ERRa) (AID 2282971; active means hit-call score of the fitted dose curve at least 0.9, where 1 is the maximum); settings: HepG2 Attagene TRANS reporter, ERRa transactivation
Procedure, shortened: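 HepG2 cells transiently transfected with multiplexed GAL4-UAS reporter units reading chimeric ERRa-Gal4 activity; 24 h compound exposure. Reporter mRNA measured by RT-PCR, 6-FAM labelling, HpaI digest and capillary electrophoresis; gain of signal fitted versus DMSO baseline.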

Measured: AC50

Sequence of X-box-binding protein 1 (Homo sapiens) (P17861 whole entry, looked up): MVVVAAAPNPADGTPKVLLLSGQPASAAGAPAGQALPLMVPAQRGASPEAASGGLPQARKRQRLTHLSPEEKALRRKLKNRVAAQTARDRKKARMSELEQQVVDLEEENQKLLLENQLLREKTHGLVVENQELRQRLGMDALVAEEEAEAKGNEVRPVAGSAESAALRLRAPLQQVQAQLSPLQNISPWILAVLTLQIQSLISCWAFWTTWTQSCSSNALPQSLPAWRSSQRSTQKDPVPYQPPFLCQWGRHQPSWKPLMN
Sequence of Estrogen-related receptor gamma (Homo sapiens) (P62508 whole entry, looked up, the tested form may be a part): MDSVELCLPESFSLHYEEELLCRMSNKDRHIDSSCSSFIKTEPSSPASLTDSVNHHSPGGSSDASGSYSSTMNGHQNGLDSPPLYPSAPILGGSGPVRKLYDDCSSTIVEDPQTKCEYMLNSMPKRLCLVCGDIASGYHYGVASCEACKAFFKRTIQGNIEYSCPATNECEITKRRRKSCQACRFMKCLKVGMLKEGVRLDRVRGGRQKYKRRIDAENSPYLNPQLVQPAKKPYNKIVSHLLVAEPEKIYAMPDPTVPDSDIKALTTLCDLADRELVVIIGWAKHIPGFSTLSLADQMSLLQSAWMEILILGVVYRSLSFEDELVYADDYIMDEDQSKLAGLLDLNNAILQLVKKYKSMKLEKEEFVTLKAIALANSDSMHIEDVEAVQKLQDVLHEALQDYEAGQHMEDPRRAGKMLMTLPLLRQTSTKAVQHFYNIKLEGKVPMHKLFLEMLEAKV
Sequence of Paired box protein Pax-6 (Homo sapiens) (P26367 whole entry, looked up): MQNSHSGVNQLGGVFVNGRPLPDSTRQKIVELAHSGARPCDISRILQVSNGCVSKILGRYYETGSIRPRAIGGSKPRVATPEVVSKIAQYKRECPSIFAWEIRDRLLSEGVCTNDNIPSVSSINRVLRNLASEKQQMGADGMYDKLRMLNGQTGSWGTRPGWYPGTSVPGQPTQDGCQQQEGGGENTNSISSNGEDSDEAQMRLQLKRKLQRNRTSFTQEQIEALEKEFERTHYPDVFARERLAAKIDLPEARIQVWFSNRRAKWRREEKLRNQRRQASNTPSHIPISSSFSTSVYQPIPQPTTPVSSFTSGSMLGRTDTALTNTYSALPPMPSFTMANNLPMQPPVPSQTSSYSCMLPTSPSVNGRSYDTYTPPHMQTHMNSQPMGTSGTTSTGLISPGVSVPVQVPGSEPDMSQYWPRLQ
Sequence of Estrogen receptor (Homo sapiens) (P03372 whole entry, looked up, the tested form may be a part): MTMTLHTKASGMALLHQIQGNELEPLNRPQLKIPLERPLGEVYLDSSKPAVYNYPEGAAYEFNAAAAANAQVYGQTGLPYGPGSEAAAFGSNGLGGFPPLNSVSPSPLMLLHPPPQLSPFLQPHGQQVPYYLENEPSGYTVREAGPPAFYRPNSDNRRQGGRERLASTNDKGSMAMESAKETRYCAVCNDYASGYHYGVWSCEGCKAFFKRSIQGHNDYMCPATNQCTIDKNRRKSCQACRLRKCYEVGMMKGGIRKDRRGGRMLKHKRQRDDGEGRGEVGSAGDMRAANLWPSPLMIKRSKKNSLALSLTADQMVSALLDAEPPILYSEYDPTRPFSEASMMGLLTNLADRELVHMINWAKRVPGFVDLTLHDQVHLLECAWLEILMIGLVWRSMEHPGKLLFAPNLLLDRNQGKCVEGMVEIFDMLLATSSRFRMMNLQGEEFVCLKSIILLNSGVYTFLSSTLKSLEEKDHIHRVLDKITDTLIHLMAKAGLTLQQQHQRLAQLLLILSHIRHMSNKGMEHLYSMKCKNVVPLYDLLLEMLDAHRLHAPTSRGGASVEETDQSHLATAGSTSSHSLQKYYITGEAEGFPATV
Sequence of Nuclear receptor subfamily 1 group I member 3 (Homo sapiens) (Q14994 whole entry, looked up, the tested form may be a part): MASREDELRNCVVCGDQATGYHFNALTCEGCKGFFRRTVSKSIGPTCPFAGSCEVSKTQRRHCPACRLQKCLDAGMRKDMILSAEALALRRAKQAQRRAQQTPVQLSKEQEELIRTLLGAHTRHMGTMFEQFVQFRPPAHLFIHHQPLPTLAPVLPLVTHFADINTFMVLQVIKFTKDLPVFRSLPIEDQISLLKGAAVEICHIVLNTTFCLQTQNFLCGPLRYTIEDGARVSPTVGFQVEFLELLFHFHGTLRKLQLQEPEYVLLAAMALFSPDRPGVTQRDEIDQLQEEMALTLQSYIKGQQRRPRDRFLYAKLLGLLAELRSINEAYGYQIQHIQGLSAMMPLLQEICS
Sequence of Signal transducer and activator of transcription 3 (Homo sapiens) (P40763 whole entry, looked up): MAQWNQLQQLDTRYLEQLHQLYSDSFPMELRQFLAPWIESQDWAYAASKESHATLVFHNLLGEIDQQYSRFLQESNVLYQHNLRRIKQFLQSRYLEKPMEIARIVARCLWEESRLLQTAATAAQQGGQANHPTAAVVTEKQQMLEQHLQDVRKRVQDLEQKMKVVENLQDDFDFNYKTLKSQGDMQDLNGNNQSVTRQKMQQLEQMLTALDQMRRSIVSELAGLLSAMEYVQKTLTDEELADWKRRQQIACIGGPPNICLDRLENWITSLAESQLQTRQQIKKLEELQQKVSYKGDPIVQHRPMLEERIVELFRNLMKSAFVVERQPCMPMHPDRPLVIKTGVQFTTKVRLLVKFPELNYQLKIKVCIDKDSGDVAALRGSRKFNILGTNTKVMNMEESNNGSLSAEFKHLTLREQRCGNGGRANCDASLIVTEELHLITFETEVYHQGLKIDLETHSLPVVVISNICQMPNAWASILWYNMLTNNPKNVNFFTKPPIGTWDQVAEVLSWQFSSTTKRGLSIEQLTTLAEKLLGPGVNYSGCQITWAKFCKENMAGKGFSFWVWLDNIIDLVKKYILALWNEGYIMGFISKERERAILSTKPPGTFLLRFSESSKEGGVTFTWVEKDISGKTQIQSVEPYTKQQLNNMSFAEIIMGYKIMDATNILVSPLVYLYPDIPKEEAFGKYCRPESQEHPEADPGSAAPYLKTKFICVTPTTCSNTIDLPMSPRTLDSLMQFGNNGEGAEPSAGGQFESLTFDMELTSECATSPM
Sequence of Transcription factor Sp1 (Homo sapiens) (P08047 whole entry, looked up): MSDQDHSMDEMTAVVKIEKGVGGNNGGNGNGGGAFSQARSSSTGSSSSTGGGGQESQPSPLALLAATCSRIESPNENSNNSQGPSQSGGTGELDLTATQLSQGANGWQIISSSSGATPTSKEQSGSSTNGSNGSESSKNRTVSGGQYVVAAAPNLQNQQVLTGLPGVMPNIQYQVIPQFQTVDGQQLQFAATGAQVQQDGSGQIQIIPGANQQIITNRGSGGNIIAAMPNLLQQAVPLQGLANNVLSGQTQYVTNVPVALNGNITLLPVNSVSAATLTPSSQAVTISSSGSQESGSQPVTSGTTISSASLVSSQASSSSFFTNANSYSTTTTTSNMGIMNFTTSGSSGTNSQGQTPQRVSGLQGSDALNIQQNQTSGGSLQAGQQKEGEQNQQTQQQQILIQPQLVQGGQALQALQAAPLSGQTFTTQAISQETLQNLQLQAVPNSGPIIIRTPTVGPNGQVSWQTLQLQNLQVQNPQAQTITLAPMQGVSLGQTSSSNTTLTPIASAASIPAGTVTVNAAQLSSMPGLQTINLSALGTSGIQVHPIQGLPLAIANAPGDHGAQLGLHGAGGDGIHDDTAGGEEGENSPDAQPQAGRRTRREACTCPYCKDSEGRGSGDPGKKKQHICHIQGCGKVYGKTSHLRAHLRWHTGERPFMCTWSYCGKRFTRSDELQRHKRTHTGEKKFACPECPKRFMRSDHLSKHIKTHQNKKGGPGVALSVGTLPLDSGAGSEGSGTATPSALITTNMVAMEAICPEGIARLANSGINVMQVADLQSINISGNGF
Sequence of Steroid hormone receptor ERR1 (Homo sapiens) (P11474 whole entry, looked up, the tested form may be a part): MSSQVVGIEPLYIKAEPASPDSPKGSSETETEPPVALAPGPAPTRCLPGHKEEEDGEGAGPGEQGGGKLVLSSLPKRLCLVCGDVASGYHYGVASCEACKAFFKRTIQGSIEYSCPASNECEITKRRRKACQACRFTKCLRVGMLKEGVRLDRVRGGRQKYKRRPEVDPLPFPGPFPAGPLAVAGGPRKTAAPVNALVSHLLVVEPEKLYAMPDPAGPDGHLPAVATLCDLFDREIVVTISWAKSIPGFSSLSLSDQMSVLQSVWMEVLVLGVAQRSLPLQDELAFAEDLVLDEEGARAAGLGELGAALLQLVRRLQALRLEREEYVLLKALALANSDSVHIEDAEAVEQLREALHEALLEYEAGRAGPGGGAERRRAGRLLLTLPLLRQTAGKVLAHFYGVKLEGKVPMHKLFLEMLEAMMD

CCCCCCC#CC(=O)OC
active: [2] 30.5 µM
not listed: [15] | [16] | [17] | [18] | [19] | [20]
inactive: all other assays above

C[C@H]1C[C@H]2[C@@H]3CCC4=CC(=O)C=C[C@]4(C)[C@@]3(F)[C@@H](O)C[C@]2(C)[C@@]1(O)C(=O)COP(=O)(O)O
not listed: [6] | [14] | [18] | [19] | [20]
inactive: all other assays above

C#C[C@]1(O)CC[C@H]2[C@@H]3CCC4=Cc5oncc5C[C@]4(C)[C@H]3CC[C@@]21C
inactive: [3] | [4] | [10] | [11]
active: [1] 20.1 µM | [2] 8.09 µM | [5] 61.3 µM | [6] 57.6 µM | [7] 14.8 µM | [15] 8.11 µM | [9] 22 µM | [16] 4.54 µM | [17] 0.412 µM | [12] 42.1 µM

CCCCN
not listed: [6] | [8] | [14] | [17] | [19] | [20]
inactive: all other assays above

O=C(O)CCSCCC(=O)O
active: [2] 54.3 µM
not listed: [6] | [14] | [16] | [18] | [19] | [20]
inactive: all other assays above

CC(=O)[C@H]1CC[C@H]2[C@@H]3CC=C4C[C@@H](O)CC[C@]4(C)[C@H]3CC[C@]12C
active: [2] 3.37 µM | [9] 52.8 µM | [16] 22.6 µM | [17] 1.32 µM
not listed: [8] | [13] | [14] | [18] | [19] | [20]
inactive: all other assays above

C=CC[N+](C)(C)CC=C
not listed: [6] | [13] | [14] | [17] | [18] | [20]
inactive: all other assays above

CCCCCNCCCCC
active: [2] 59.4 µM
not listed: [13] | [14] | [15] | [17] | [18] | [20]
inactive: all other assays above

CCCCCCCCCCCCN(CCCCCCCCCCCC)CCCCCCCCCCCC
not listed: [13] | [14] | [15] | [17] | [19] | [20]
inactive: all other assays above

CC(C)C(C)(C)C(C)(C)C(C)(C)S
active: [2] 4.43 µM | [16] 6.65 µM | [17] 40.8 µM
not listed: [6] | [13] | [14] | [18] | [19] | [20]
inactive: all other assays above

C=CC(C)(CCC=C(C)C)OC=O (stereo not given)
active: [2] 24.8 µM
not listed: [6] | [20]
inactive: all other assays above

CC(C=O)Cc1ccc(C(C)C)cc1 (stereo not given)
active: [2] 24 µM
not listed: [8] | [10] | [13] | [14] | [17] | [18] | [20]
inactive: all other assays above

C=C(C)C(=O)OCc1ccccc1
not listed: [8] | [14] | [18] | [19]
inactive: all other assays above

O=C(O)c1cccc(C(F)(F)F)c1
not listed: [13] | [15] | [20]
inactive: all other assays above

O=Cc1ccc(F)cc1
not listed: [6] | [13] | [14] | [18] | [20]
inactive: all other assays above

O=C(Nc1ccccc1)c1cc([N+](=O)[O-])ccc1Cl
active: [1] 32.8 µM | [2] 2.97 µM | [5] 40.5 µM | [17] 5.47 µM | [12] 4.35 µM
not listed: [8] | [13] | [16] | [19] | [20]
inactive: all other assays above
